# Bioassay records: PubChem, several laboratories
# E coli growth-1 = blocks Escherichia coli growth. OD600, 23 h; active compounds read low. AID 1053175. OD600 absorbance (no concentration beside the values). 330,000 compounds, 0.21% hits;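 active = OD600 absorbance below the run mean of sample wells minus 3.6 SD, in any replicate, cut at about 0.56 in these data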
# AddAB inh = less growth of phage-infected E. coli with AddAB | E. coli expressing H. pylori AddAB, absorbance growth | inhibition, % at 11.9 µM | 330,000 compounds, 0.29% hits | AID 435030; in the data active = inhibition above about 12%;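 note: 0% = vehicle wells of infected cells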
# Tat transport = inhibitors of E. coli Tat protein transport. E. coli MC4100 TorA-mCherry Tat export, fluorescence. inhibition, % at 10 µM. 340,000 compounds, 0.036% hits. AID 488895;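 active = mean replicate inhibition at least 50% and at least half of replicates individually reaching 50%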;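 note: exported cargo escapes ClpAP degradation while cytoplasmic cargo is degraded and loses fluorescence; 0% = median of neutral control wells and 100% = median of NaSCN control wells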
# phage Ecoli inh = E. coli growth loss with phage present | growth absorbance | inhibition, % at 11.9 µM | 360,000 compounds, 0.26% hits; in the data active = inhibition above about 11%
# E coli growth-2 = reduces bacterial viability in AddAB counter-screen; inhibition, % at 11.9 µM; E. coli V3065 growth, OD600 absorbance, 18 h; 330,000 compounds, 0.27% hits; AID 449728;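 active = inhibition above the campaign's mean inhibition across all tested compounds plus 3 SD, cut at about 9.9% in these data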;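 note: uninfected addAB+ strain grown without phage in ampicillin broth; 0% = DMSO wells and 100% = ciprofloxacin 0.95 µg/ml wells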
# RecBCD conf = growth loss of phage-infected V66 E. coli, RecBCD confirmation screen. AID 651982. 890 compounds, 45% hits. E. coli V66 + T4 2- phage, growth OD. shares compounds with phage Ecoli inh. inhibition, % at 11.9 µM;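 active = mean inhibition over triplicates exceeding the hit threshold derived in the original primary screen, cut at about 11% in these data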
# Ecoli viability = inhibits E. coli viability, flagging RecBCD hits as nonselective; inhibition, % at 11.9 µM; 890 compounds, 29% hits; absorbance (OD) growth; shares compounds with phage Ecoli inh; in the data active = inhibition above about 20%;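 note: E. coli strain V66 grown with compound alone and no phage infection; 0% = bacteria with DMSO vehicle only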
# AddAB phage OD = growth loss of phage-infected AddAB E. coli, RecBCD counter-screen. 890 compounds, 45% hits. inhibition, % at 11.9 µM. AID 651984. shares compounds with phage Ecoli inh. E. coli expressing H. pylori AddAB + T4 phage, OD growth; gene 2 mutant T4, recBCD-deleted host;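 active = mean inhibition above the solvent-only control wells' mean plus 3 SD, cut at about 22% in these data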;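 note: higher means less bacterial growth from phage killing when AddAB is blocked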
# An asterisk follows results filed as active; · = not tested or not shown. This is a sample that favours compounds with a hit; in the whole collection about 0.51% have one here.
SMILES,E coli growth-1,AddAB inh,Tat transport,phage Ecoli inh,E coli growth-2,RecBCD conf,Ecoli viability,AddAB phage OD
COc1ccc(N=C2SC(=Cc3cccs3)C(=O)N2CC(C)C)cc1,0.708,·,·,·,·,·,·,·
O=C(Cc1cccs1)NN=C/C=C/c1ccccc1,0.675,·,·,·,·,·,·,·
CCOc1ccc(/C=C/C(=O)c2cc(Br)ccc(=O)c2O)cc1,0.693,12.9*,1.1,15.7*,9.4,6.6,9.8,2.9
CO[C@H]1/C=C/O[C@@]2(C)Oc3c(C)c(O)c4c(O)c(c5c(c4c3C2=O)NC2(CCN(CC(C)C)CC2)N=5)=NC(=O)/C(C)=C\C=C\[C@H](C)[C@H](O)[C@@H](C)[C@@H](O)[C@@H](C)[C@H](OC(C)=O)[C@@H]1C,·,·,107.3*,95.0*,·,95.1*,98.9*,99.5*
Cc1cc(C=NNc2ccc([N+](=O)[O-])cn2)c(C)n1-c1cccc(C(=O)O)c1,0.713,·,·,·,·,·,·,·
CCN(Cc1ccccc1)c1ccc(/C=N/N2CCOCC2)cc1,·,-0.8,-5.8,3.3,1.6,·,·,·
O=C(CN1C(=O)COc2ccccc21)Nc1ccccc1F,0.691,-0.1,21.6,14.1*,1.5,-2.7,-2.7,-2.7
